Source: PubChem
Most compounds without a hit are left out; they make up all but 3.4% or so of the library.
miR-122 sensor: miR-122 inhibition in Huh7 cells; Huh7 miR-122 Renilla luciferase sensor, 48 h; neutral wells = 0, positive control = 100; activation (reporter increase), % at 12.5 µM; 0.3% of 340,000 active; AID 602342;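 active = mean replicate activation score at least 90 and every replicate individually at or above 90; inconclusive = only one of the two criteria met; inactive = neither criterion met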;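 note: higher luciferase means less miR-122 activity so hits act as miR-122 inhibitors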
HIV Env fusion: HIV envelope-mediated fusion inhibition; 1.1% of 360,000 active; inhibition, % at 12.3 µM; HeLa-JRFL Env/CEM21 cell fusion, luciferase;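 active = mean replicate inhibition score of at least 50 and every replicate individually at or above 50; inconclusive = only one of the two criteria met; inactive = mean below 50 and not all replicates reaching 50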;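 note: 0% = plate neutral controls and 100% = maraviroc near 300 nM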
MITF TRPM1 HTS: activators of MITF-driven TRPM1 promoter activity in SK-MEL-5 cells. SK-MEL-5 TRPM1-promoter luciferase, 24 h; % of positive control, neutral wells = 0. activation, % at 12.5 µM. 0.75% of 300,000 active;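 active = mean activation of at least 80% with every replicate also reaching 80%; inconclusive = mean reaches 80% but some replicate falls short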;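 note: 0% = neutral control wells and 100% = parthenolide positive control wells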
esBAF inh: inhibitors of esBAF chromatin remodeling in mouse ES cells | reporter increase, % at 12.5 µM | AID 602393 | 2% of 350,000 active | Bmi1-luciferase knock-in reporter, 24 h; 100% = twice the neutral-well signal; in the data active = activation above about 40%; inconclusive = no clear call, values can overlap the other calls;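 note: 0% = median of the plate's neutral control wells and 100% = double that signal; a rise in the Bmi1 reporter signal indicates esBAF inhibition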
Wnt act: activators of Wnt/beta-catenin signaling; Wnt/beta-catenin reporter cell assay, activator, plate reader; activation, % at 9.35 µM; 1.2% of 300,000 active; AID 743398; in the data active = activation above about 30%, passing the limit was not always enough; inconclusive = no clear call, values can overlap the other calls;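 note: 0% = neutral control wells and 100% = positive control wells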
An asterisk follows results filed as active; [ ] = dose if it differs, or a comment.

`N#CC(c1nc2ccccc2nc1N1CCCC1)S(=O)(=O)c1ccccc1` (centres undefined) gave miR-122 sensor 16.6, HIV Env fusion 15.5, MITF TRPM1 HTS 9.6 and esBAF inh 3.4.
Screening COc1cccc(OCc2cc(C(=O)N3CCN(c4ccccc4O)CC3)no2)c1 returned miR-122 sensor -6.5, HIV Env fusion -28.3, MITF TRPM1 HTS 96.5*, esBAF inh 48.7* and Wnt act 25.6.
C/C(=N\NC(=O)c1cccc(Cl)c1)C1C(=O)c2ccccc2C1=O was read as miR-122 sensor -2.1, HIV Env fusion 56.9*, MITF TRPM1 HTS 11.2, esBAF inh 23.1 and Wnt act 12.8.
Screening C/C(=C\c1ccccc1)C(=O)NCCc1ccccc1 returned HIV Env fusion -33.3, MITF TRPM1 HTS 50.2 and Wnt act 61.0*.
Screening O=C(NCC[C@@H]1CC[C@H](NC(=O)C2CC2)[C@H](CO)O1)c1ccc(F)cc1 returned HIV Env fusion -4.4[16.7 µM] and esBAF inh 3.1.
Cc1ccc(S(=O)(=O)N(C)C[C@H]2Oc3c(NC(=O)C4CC4)cccc3C(=O)N([C@H](C)CO)C[C@@H]2C)cc1 was read as miR-122 sensor 5.2[16.7 µM] and esBAF inh -3.6.
Screening O=C(C[C@@H]1C=C[C@H](NC(=O)Nc2cc(F)ccc2F)[C@H](CO)O1)NCc1ccccn1 returned HIV Env fusion -4.3[16.7 µM] and esBAF inh -3.0.
`Cc1ccc(S(=O)(=O)Nc2nc3ccccc3nc2Nc2cccc(S(=O)(=O)N3CCCC3)c2)cc1` gave HIV Env fusion 38.0, MITF TRPM1 HTS 5.8 and Wnt act -0.1.
Screening Oc1ccc(C=NNC(=S)Nc2ccc(F)cc2)c(O)c1 returned miR-122 sensor 8.8, HIV Env fusion -32.1, MITF TRPM1 HTS 17.0, esBAF inh inconclusive and Wnt act 37.3*.
CCn1cc(/C=C(\NC(=O)c2ccccc2)C(=O)NCCCn2ccnc2)c2ccccc21 was read as miR-122 sensor 165.4*, HIV Env fusion -30.5, esBAF inh -1.9 and Wnt act -1.4.
For COc1ccc(Cl)cc1S(=O)(=O)N1CCCc2ccccc21 the results were miR-122 sensor 3.5, HIV Env fusion 7.7, MITF TRPM1 HTS -3.2, esBAF inh -3.3 and Wnt act -0.2.
`Cc1nc2ccccn2c1C(=O)NNS(=O)(=O)c1ccc(C(C)(C)C)cc1` gave HIV Env fusion 72.1*, MITF TRPM1 HTS -21.0 and Wnt act -5.4.
Cc1c(C(=O)Oc2cccc3ccccc23)cnn1-c1ccccc1 was read as miR-122 sensor 4.9, MITF TRPM1 HTS 33.6 and esBAF inh 44.9*.
CN(C)c1ccc(C(O)c2cc3ccccc3s2)cc1 (centres undefined) was read as MITF TRPM1 HTS 18.2, esBAF inh 52.0* and Wnt act -1.7.
For C[C@@H]1CCCCO[C@@H](CN(C)CC2CCCCC2)[C@@H](C)CN([C@H](C)CO)C(=O)c2cc(NC(=O)CCC(F)(F)F)ccc2O1 the results were miR-122 sensor 103.8*[16.7 µM], HIV Env fusion -1.4[16.7 µM] and esBAF inh -0.8.
`S=C(NN=C1CCCCC1=NNC(=S)N1CCOCC1)N1CCOCC1` gave HIV Env fusion 66.8* and Wnt act 1.0.
Screening CNC[C@H]1Oc2ccc(NS(=O)(=O)c3ccc(OC)cc3)cc2CC(=O)N([C@H](C)CO)C[C@@H]1C returned miR-122 sensor -4.6[16.7 µM], HIV Env fusion -10.4[16.7 µM] and esBAF inh -4.5.
For COC(=O)C1C(=O)c2c([nH]c(C(=O)OC3CCCCCC3)c2C)CC1C (centres undefined) the results were miR-122 sensor -3.7, HIV Env fusion -32.8, MITF TRPM1 HTS 86.9*, esBAF inh 11.4 and Wnt act 15.9.
For COC(=O)c1cn(CCNC(=O)[C@H](Cc2ccccc2)NS(=O)(=O)c2ccc(C)cc2)nn1 the results were HIV Env fusion -10.2[16.7 µM].
For CCOc1ccc(S(=O)(=O)/N=C(/Nc2ccc(OC)cc2)c2ccccc2)cc1 the results were HIV Env fusion -5.6, MITF TRPM1 HTS 7.7, esBAF inh 4.3 and Wnt act 3.9.
Screening CN(C)CCCNC(=O)C[C@H]1CC[C@@H]2[C@@H](COc3ccc(NC(=O)c4cccc(F)c4)cc3C(=O)N2C)O1 returned miR-122 sensor -25.0[16.7 µM], HIV Env fusion -20.0[16.7 µM] and esBAF inh 2.9.
`C[C@H]1CN([C@@H](C)CO)C(=O)c2cc(NC(=O)CCC(F)(F)F)ccc2O[C@@H]1CN(C)C(=O)Nc1ccc(F)cc1` gave miR-122 sensor -3.5[16.7 µM] and esBAF inh -0.4.
CCC(CO)Nc1ccn2nc(-c3cccc(Cl)c3)cc2n1 (centres undefined) was read as miR-122 sensor -5.5, HIV Env fusion -46.8, esBAF inh 72.3* and Wnt act 4.4.
Screening CCOc1ccc(Cl)cc1S(=O)(=O)NCc1cccnc1 returned HIV Env fusion 18.6 and Wnt act -1.7.
For Cn1nnc2cc(NC(=O)Nc3cccc(Cl)c3)ccc21 the results were miR-122 sensor -2.2, HIV Env fusion -37.7, MITF TRPM1 HTS 93.3*, esBAF inh inconclusive and Wnt act 19.3.
CC(C)(C)[S@](=O)N1Cc2cc(C(=O)NCCc3ccncc3)nc(-c3cccc(-c4ccncc4)c3)c2[C@@H]1CCO was read as HIV Env fusion 1.8[16.7 µM] and esBAF inh 0.7.
`N#C/C(=C(/O)c1ccco1)c1nc2ccccc2s1` gave miR-122 sensor 5.5, HIV Env fusion -15.3, MITF TRPM1 HTS 43.2, esBAF inh 58.0* and Wnt act 4.3.
CCOC(=O)c1ccc(Nc2cnc3ccccc3n2)cc1 was read as HIV Env fusion -78.2, MITF TRPM1 HTS inconclusive and Wnt act 34.0*.
CCC(C(=O)OCC(=O)c1c(N)n(CC(C)C)c(=O)n(C)c1=O)c1ccccc1 (centres undefined) was read as miR-122 sensor -4.2, HIV Env fusion 60.3*, MITF TRPM1 HTS -11.6, esBAF inh 14.0 and Wnt act -1.6.
For CO[C@H]1CN(C)C(=O)c2ccc(NS(=O)(=O)c3ccc(F)cc3)cc2OC[C@H](C)NC[C@@H]1C the results were HIV Env fusion -3.0[16.7 µM].
For C[C@H]1CN([C@@H](C)CO)C(=O)c2cc(/C=C/c3ccccc3)cnc2O[C@H]1CN(C)C(=O)c1ccccc1 the results were miR-122 sensor -6.6[16.7 µM], HIV Env fusion 3.9[16.7 µM] and esBAF inh -0.6.
`COc1ccc(-c2c(C)nc3c(-c4ccccn4)cnn3c2N)cc1` gave miR-122 sensor -5.3, HIV Env fusion -282.9, esBAF inh 26.3 and Wnt act 22.4.
O=C(C[C@H]1CC[C@@H]2[C@H](COC[C@H](O)CN2CCC(F)(F)F)O1)NCc1ccc(Oc2ccccc2)cc1 was read as miR-122 sensor -5.4[16.7 µM], HIV Env fusion -20.9[16.7 µM] and esBAF inh 6.3.
For CC(C)(C)c1ccc(-c2noc(-c3ccno3)n2)cc1 the results were miR-122 sensor -5.5, HIV Env fusion -106.3, MITF TRPM1 HTS 117.9*, esBAF inh 26.2 and Wnt act -3.0.
Cc1ccc2nc(NC(=O)CCNS(=O)(=O)c3cccs3)sc2c1 was read as miR-122 sensor -2.0, HIV Env fusion -68.5, MITF TRPM1 HTS 46.4, esBAF inh 69.6* and Wnt act 11.9.
Screening CCC(=O)N1CCc2cc(S(=O)(=O)NCCCN3CCN(Cc4ccccc4)CC3)ccc21 returned miR-122 sensor -0.9, HIV Env fusion 31.1, esBAF inh -7.2 and Wnt act -5.3.
